Measurements published in article PMC7862700, “An all-to-all approach to the identification of sequence-specific readers for epigenetic DNA modifications on cytosine”.

What was measured:
Assay in all cases: DAPPL (digital affinity profiling via proximity ligation, sequencing); 10 mM Tris-HCl pH 7.5, 50 mM NaCl, 1 mM DTT, 4% glycerol, room temperature, 30 min; GST-TFs on glutathione beads, 16-mer random dsDNA library, 0.1% formaldehyde crosslink after washing; high values mean tight binding
FLI1 = biological target: T1, FLI1 (Homo sapiens, UniProt Q01543 1-452); settings: protein: recombinant; tags: N-terminal GST; dsDNA, one strand shown
T1 sequence: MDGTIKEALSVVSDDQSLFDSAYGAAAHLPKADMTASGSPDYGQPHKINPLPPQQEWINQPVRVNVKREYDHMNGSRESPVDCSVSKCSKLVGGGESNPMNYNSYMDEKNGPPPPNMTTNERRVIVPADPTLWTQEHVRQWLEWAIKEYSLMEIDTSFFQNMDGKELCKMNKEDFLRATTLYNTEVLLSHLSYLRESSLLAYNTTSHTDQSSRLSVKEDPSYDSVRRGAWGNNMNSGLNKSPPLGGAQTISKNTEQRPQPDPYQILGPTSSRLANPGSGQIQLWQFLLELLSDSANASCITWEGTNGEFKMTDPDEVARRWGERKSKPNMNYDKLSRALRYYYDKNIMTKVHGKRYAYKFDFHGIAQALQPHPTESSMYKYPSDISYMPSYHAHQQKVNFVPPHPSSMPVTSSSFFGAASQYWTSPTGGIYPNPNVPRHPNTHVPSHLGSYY
Method in brief: (§1)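 Beads coated with glutathione captured GST-fused human transcription factors that had been expressed in yeast, and the factors were then given DNA barcodes and pooled with a tag-only sample. The pools were incubated with 200 nmole of a random double-stranded 16-mer DNA library in Tris/NaCl/DTT/glycerol buffer for 30 min at room temperature, washed, crosslinked with 0.1% formaldehyde and proximity-ligated with BsaI/T4 ligase at 37 °C for 1 h. PCR amplification and Illumina NextSeq500 sequencing came last. Binding signal is each hexamer's read frequency for a factor divided by its frequency for the tag-only sample.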

ELK1 = biological target: T2, ELK1 (Homo sapiens, UniProt P19419 1-428); settings: protein: recombinant; tags: N-terminal GST; dsDNA, one strand shown
T2 sequence: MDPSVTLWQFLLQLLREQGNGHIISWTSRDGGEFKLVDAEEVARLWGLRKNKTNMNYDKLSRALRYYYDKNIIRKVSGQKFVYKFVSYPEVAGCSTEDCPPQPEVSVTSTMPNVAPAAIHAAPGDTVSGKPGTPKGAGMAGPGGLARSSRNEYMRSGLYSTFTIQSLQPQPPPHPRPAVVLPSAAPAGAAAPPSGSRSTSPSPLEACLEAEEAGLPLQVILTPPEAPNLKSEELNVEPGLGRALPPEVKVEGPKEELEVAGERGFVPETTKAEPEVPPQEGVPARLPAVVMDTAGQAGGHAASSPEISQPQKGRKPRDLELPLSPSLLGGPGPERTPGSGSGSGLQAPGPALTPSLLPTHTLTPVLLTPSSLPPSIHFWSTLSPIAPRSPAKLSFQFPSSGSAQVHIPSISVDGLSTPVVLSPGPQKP
Method in brief: as §1

GABPA = biological target: T3, GABPA (Homo sapiens, UniProt Q06546 1-454); settings: protein: recombinant; tags: N-terminal GST; dsDNA, one strand shown
T3 sequence: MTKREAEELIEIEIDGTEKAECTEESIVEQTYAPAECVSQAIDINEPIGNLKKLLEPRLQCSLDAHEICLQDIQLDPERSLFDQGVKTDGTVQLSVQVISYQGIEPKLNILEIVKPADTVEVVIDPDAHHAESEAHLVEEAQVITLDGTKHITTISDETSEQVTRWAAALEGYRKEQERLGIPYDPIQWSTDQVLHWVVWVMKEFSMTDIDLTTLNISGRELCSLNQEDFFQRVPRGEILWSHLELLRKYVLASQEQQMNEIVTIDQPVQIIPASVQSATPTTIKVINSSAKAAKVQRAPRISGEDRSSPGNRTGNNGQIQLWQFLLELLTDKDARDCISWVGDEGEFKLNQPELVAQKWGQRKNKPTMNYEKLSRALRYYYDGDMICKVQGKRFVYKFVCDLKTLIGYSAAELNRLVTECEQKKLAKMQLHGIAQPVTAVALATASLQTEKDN
Method in brief: as §1

ERG = biological target: T4, ERG (Homo sapiens, UniProt P11308 1-479); settings: protein: recombinant; tags: N-terminal GST; dsDNA, one strand shown
T4 sequence: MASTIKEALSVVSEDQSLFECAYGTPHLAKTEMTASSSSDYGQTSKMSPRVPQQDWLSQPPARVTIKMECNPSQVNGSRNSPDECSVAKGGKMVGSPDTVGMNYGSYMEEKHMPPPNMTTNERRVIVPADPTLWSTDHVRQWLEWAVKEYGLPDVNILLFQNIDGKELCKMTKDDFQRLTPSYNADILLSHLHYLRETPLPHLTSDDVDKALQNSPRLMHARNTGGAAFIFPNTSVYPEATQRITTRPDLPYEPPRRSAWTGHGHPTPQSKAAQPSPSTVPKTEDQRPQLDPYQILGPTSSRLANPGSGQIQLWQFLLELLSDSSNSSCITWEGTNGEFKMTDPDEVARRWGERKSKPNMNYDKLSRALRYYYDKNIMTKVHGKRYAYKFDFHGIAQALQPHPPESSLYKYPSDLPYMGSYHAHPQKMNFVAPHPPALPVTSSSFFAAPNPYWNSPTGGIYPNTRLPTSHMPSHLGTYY
Method in brief: as §1

ELF1 = ELF1 (Homo sapiens, UniProt P32519 1-619); settings: protein: recombinant; tags: N-terminal GST; dsDNA, one strand shown
ELF1, sequence (P32519 whole entry): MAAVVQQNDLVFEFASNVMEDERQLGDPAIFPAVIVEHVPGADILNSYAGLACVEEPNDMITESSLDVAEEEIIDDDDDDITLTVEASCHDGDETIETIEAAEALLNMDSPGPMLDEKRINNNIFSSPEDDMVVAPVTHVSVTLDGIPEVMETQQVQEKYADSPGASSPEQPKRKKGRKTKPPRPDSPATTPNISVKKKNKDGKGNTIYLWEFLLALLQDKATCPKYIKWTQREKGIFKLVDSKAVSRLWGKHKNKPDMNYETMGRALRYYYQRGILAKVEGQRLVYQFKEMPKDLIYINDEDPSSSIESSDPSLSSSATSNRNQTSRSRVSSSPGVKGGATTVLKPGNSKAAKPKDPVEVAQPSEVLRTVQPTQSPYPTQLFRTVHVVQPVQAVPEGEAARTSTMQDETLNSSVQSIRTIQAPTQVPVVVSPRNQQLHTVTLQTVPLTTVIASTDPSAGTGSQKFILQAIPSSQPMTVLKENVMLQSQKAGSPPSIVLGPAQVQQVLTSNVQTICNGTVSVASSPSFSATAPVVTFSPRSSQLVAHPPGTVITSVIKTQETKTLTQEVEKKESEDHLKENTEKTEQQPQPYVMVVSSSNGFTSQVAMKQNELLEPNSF
Method in brief: as §1

EHF = biological target: T5, EHF (Homo sapiens, UniProt Q9NZC4 1-300); settings: protein: recombinant; tags: N-terminal GST; dsDNA, one strand shown
T5 sequence: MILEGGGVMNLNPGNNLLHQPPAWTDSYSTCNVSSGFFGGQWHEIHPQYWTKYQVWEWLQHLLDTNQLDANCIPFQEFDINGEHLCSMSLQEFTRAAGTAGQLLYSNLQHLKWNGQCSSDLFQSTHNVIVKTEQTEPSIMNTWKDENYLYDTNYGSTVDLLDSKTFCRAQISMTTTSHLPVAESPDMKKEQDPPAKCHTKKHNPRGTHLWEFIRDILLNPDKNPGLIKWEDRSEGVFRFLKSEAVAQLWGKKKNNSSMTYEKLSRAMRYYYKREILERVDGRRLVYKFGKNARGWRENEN
Method in brief: as §1

SPI1 = SPI1 (Homo sapiens, UniProt P17947 1-270); settings: protein: recombinant; tags: N-terminal GST; dsDNA, one strand shown
Method in brief: as §1

SPIB = SPIB (Homo sapiens, UniProt Q01892 1-262); settings: protein: recombinant; tags: N-terminal GST; dsDNA, one strand shown
SPIB, sequence (Q01892 whole entry): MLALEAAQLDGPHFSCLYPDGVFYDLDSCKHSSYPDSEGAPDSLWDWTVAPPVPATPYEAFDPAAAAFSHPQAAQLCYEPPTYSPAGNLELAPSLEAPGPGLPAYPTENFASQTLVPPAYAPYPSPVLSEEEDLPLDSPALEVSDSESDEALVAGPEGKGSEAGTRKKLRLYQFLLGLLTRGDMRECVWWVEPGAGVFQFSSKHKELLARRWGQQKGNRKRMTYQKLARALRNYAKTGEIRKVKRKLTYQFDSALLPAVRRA
Method in brief: as §1

ELK3 = biological target: T6, ELK3 (Homo sapiens, UniProt P41970 1-407); settings: protein: recombinant; tags: N-terminal GST; dsDNA, one strand shown
T6 sequence: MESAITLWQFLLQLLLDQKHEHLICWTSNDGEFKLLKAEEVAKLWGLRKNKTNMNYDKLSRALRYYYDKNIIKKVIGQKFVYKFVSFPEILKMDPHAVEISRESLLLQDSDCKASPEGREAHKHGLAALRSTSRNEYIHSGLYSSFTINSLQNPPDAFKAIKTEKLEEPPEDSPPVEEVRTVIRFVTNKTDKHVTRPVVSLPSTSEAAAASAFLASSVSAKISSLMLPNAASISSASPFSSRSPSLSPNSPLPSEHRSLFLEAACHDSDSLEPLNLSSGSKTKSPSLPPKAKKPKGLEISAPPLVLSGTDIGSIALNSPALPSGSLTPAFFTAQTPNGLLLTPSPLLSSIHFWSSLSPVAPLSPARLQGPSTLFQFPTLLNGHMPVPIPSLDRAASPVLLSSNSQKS
Method in brief: as §1

FEV = biological target: T7, FEV (Homo sapiens, UniProt Q99581 1-238); settings: protein: recombinant; tags: N-terminal GST; dsDNA, one strand shown
T7 sequence: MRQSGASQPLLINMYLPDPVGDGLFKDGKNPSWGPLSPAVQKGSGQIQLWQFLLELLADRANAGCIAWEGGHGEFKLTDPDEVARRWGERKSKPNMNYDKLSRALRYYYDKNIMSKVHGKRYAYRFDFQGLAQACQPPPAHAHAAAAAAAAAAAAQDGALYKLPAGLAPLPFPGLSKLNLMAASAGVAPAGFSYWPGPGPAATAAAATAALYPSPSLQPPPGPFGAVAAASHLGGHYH
Method in brief: as §1

ETV5 = ETV5 (Homo sapiens, UniProt P41161 1-510); settings: protein: recombinant; tags: N-terminal GST; dsDNA, one strand shown
ETV5, sequence (P41161 whole entry): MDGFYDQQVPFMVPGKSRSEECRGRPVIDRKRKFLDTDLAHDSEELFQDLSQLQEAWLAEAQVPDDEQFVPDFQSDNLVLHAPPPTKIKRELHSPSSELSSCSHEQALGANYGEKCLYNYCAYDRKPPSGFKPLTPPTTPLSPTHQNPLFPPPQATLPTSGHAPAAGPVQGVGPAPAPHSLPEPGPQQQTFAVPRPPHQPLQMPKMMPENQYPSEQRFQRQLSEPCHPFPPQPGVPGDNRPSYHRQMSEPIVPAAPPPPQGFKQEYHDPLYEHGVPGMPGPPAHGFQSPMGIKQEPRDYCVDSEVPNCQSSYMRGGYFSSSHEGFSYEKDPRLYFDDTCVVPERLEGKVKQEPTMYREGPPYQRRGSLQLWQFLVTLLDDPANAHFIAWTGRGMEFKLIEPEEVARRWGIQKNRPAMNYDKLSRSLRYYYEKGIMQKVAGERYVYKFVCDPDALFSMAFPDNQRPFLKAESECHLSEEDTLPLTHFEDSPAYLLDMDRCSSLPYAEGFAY
Method in brief: as §1

HSF1 = HSF1 (Homo sapiens, UniProt Q00613 1-529); settings: protein: recombinant; tags: N-terminal GST; chain copies: 3; dsDNA, one strand shown
HSF1, sequence (Q00613 whole entry): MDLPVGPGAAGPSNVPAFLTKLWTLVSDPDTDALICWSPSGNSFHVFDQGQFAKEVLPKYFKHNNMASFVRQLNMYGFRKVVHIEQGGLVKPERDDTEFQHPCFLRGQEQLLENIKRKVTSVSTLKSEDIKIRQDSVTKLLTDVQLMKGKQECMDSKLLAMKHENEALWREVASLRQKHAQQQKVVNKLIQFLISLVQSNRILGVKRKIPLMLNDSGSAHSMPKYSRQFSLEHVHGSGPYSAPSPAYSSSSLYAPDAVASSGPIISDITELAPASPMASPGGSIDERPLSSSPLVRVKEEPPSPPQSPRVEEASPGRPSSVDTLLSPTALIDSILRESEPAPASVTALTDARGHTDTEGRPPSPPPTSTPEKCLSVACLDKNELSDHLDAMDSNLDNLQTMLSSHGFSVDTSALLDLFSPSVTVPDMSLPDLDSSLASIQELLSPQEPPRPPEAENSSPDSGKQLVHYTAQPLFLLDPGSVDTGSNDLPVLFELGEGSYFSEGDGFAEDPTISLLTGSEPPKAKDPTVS
Method in brief: as §1

SPIC = biological target: T8, SPIC (Homo sapiens, UniProt Q8N5J4 1-248); settings: protein: recombinant; tags: N-terminal GST; dsDNA, one strand shown
T8 sequence: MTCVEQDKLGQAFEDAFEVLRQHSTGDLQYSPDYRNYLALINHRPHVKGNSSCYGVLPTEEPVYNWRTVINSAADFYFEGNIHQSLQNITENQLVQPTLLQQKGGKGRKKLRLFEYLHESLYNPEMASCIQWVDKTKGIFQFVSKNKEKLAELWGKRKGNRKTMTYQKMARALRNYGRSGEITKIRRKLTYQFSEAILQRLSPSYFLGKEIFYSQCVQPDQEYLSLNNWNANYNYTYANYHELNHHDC
Method in brief: as §1

ELF4 = ELF4 (Homo sapiens, UniProt Q99607 1-663); settings: protein: recombinant; tags: N-terminal GST; dsDNA, one strand shown
ELF4, sequence (Q99607 whole entry): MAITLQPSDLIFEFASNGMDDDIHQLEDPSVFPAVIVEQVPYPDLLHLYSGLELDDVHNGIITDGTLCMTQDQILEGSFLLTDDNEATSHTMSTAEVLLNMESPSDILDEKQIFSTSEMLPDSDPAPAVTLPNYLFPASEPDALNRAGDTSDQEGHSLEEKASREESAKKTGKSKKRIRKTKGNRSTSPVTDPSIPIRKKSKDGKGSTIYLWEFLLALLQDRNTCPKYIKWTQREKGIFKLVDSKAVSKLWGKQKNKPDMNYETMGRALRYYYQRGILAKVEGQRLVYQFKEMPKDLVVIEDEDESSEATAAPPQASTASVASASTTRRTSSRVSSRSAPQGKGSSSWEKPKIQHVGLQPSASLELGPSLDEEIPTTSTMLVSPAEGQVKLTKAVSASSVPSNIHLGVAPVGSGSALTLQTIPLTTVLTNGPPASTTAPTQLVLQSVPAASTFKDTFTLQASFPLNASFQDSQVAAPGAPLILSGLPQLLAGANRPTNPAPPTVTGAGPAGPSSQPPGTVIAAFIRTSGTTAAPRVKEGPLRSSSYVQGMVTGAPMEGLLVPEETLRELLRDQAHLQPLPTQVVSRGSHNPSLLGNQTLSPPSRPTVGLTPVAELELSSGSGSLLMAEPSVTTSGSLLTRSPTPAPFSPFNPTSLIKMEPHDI
Method in brief: as §1

ELK4 = biological target: T9, ELK4 (Homo sapiens, UniProt P28324-2 1-405); settings: protein: recombinant; tags: N-terminal GST; dsDNA, one strand shown
T9 sequence: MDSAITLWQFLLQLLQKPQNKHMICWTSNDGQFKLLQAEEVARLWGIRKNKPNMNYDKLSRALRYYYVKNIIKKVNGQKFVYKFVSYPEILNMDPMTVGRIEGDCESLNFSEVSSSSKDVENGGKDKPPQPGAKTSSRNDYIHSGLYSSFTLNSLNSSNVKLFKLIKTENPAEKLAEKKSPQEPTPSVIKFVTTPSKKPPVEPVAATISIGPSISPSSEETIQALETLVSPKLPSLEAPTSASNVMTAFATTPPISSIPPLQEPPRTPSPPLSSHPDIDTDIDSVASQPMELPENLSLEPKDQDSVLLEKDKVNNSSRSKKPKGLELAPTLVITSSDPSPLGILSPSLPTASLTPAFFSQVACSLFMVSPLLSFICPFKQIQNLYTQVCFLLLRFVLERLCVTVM
Method in brief: as §1

ETV2 = biological target: T10, ETV2 (Homo sapiens, UniProt O00321 1-342); settings: protein: recombinant; tags: N-terminal GST; dsDNA, one strand shown
T10 sequence: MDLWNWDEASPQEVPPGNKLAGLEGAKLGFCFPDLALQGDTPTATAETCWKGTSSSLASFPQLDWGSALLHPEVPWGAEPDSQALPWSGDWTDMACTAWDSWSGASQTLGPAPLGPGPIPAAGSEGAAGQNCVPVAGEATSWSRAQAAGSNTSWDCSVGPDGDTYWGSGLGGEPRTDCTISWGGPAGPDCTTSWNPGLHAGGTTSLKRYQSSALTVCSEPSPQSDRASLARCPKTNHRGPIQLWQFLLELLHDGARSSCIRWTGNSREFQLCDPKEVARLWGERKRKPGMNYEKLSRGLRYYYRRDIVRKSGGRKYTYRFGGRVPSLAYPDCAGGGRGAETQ
Method in brief: as §1

ELF3 = biological target: T11, ELF3 (Homo sapiens, UniProt P78545 1-371); settings: protein: recombinant; tags: N-terminal GST; dsDNA, one strand shown
T11 sequence: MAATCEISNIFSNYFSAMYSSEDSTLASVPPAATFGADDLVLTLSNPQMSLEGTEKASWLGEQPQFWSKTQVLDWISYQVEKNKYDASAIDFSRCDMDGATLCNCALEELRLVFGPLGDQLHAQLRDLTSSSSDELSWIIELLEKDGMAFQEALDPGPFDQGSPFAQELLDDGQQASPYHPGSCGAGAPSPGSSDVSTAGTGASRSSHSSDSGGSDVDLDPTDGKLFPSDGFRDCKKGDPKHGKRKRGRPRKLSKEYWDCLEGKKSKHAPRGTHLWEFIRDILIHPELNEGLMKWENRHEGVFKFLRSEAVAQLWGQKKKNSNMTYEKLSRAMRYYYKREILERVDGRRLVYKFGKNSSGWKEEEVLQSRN
Method in brief: as §1

CRX = CRX (Homo sapiens, UniProt O43186 1-299); settings: protein: recombinant; tags: N-terminal GST; dsDNA, one strand shown
CRX, sequence (O43186 whole entry): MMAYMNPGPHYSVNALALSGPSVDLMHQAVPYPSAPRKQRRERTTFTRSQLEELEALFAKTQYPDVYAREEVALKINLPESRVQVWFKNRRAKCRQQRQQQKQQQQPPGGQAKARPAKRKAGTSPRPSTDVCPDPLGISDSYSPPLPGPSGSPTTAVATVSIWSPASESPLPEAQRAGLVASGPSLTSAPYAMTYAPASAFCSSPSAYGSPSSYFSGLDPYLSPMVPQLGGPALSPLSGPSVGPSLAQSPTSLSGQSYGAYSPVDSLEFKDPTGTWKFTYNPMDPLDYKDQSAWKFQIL
Method in brief: as §1

ETV1 = ETV1 (Homo sapiens, UniProt P50549 1-477); settings: protein: recombinant; tags: N-terminal GST; dsDNA, one strand shown
ETV1, sequence (P50549 whole entry): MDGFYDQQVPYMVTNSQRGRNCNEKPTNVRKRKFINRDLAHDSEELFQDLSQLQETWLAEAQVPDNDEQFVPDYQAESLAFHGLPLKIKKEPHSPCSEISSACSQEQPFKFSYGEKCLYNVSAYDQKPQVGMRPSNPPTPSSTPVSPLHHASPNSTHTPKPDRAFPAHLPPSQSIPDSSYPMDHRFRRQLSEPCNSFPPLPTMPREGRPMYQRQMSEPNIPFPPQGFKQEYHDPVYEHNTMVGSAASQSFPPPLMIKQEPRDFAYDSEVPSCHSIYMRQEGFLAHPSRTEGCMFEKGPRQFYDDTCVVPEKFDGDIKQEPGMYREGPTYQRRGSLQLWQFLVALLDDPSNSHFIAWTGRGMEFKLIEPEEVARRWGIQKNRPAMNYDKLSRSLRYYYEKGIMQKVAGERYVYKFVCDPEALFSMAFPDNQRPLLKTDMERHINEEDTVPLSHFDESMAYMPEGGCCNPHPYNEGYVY
Method in brief: as §1

ATGTAA
binding signal (FLI1): 1.38 fold enrichment (6-mer frequency, TF over GST control)
binding signal (ELK1): 1.29 fold enrichment (6-mer frequency, TF over GST control)
binding signal (GABPA): 1.13 fold enrichment (6-mer frequency, TF over GST control)
binding signal (ERG): 1.29 fold enrichment (6-mer frequency, TF over GST control)
binding signal (ELF1): 1.23 fold enrichment (6-mer frequency, TF over GST control)
binding signal (EHF): 1.32 fold enrichment (6-mer frequency, TF over GST control)
binding signal (SPI1): 1.23 fold enrichment (6-mer frequency, TF over GST control)
binding signal (SPIB): 1.33 fold enrichment (6-mer frequency, TF over GST control)
binding signal (ELK3): 1.22 fold enrichment (6-mer frequency, TF over GST control)
binding signal (FEV): 1.2 fold enrichment (6-mer frequency, TF over GST control)
binding signal (ETV5): 1.24 fold enrichment (6-mer frequency, TF over GST control)
binding signal (HSF1): 1.28 fold enrichment (6-mer frequency, TF over GST control)
binding signal (SPIC): 1.17 fold enrichment (6-mer frequency, TF over GST control)
binding signal (ELF4): 1.23 fold enrichment (6-mer frequency, TF over GST control)
binding signal (ELK4): 1.28 fold enrichment (6-mer frequency, TF over GST control)
binding signal (ETV2): 1.15 fold enrichment (6-mer frequency, TF over GST control)
binding signal (ELF3): 1.39 fold enrichment (6-mer frequency, TF over GST control)
binding signal (CRX): 1.41 fold enrichment (6-mer frequency, TF over GST control)
binding signal (ETV1): 1.27 fold enrichment (6-mer frequency, TF over GST control)
